# Assay outcomes from PubChem BioAssay.
# In the library only some 3.5% were active in any assay of this set; here they are far more common.
# TEAD-YAP inh: TEAD-YAP interaction inhibition; HEK-TIYL cells, TEAD-Gal4/YAP UAS-luciferase luminescence; inhibition, % at 9.12 µM; 1.4% of 640,000 active; AID 1259422; in the data active means inhibition above about 32%;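 further: 0% = median of test compound wells and 100% = reference inhibitor wells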
# GPR151 activ: activates the human receptor GPR151. AID 1508602. Q8TDV0. 1% of 650,000 active. activation, % at 11.2 µM. PathHunter beta-arrestin GPR151 cells, luminescence; in the data active means activation above about 4.9%;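 further: 0% = median of compound wells and 100% = cells with positive control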
# MITF primary: inhibitors of human MITF | O75030 | AlphaScreen MITF homodimerization, bead proximity signal | inhibition, % at 2.6 µM | 0.91% of 650,000 active | AID 1259374; in the data active means inhibition above about 50%;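 further: 0% = vehicle wells with protein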
# Target sequence (O75030 whole entry, looked up): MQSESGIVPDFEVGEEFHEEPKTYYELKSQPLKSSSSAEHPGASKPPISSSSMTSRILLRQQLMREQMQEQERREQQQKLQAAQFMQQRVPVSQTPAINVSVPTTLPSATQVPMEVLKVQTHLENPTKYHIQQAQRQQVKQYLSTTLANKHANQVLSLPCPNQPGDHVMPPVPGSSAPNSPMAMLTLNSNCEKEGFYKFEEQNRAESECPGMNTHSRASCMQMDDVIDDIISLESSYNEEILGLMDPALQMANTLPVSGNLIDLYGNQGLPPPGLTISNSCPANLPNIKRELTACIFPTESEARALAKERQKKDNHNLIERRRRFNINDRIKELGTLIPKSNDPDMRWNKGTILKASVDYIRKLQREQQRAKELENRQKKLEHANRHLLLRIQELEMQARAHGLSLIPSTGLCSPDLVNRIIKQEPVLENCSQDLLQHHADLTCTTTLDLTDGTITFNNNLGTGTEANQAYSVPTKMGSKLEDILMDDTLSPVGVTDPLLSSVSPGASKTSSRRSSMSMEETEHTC
# FBW7 activator: human FBW7 E3 ligase activation, primary screen | Q969H0 | AlphaScreen FBW7–phospho-cyclin E peptide binding, activator screen | normalized activity (activation), % at 26.1 µM | 0.13% of 650,000 active | AID 1259310; in the data active means normalized activity above about 1.9%;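 further: purified mutant Fbw7 with reduced substrate affinity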
# Active calls of the source: *.
SMILES,TEAD-YAP inh,GPR151 activ,MITF primary,FBW7 activator
COc1ccc(-c2nc(C(N)=O)c3[nH]c(=O)n(-c4ccccc4OC)c3n2)cc1,48*,1,5,0
O=C(Cn1cnc2scc(-c3ccccc3)c2c1=O)N1CCCCCC1,10,-1,19,0
COc1ccc(C(=O)Nc2cc(Cl)ccc2C(=O)O)cc1,6,-1,15,0
CCOC(=O)c1ccc(N2C(=O)C(CC(=O)Nc3ccc(OCC)cc3)N(CCCN3CCC(Cc4ccccc4)CC3)C2=S)cc1 (centres undefined),-5,-1,-10,0
Clc1ccc(-n2cc(-c3ccccc3)c3c(NCCCN4CCOCC4)ncnc32)cc1,3,0,3,0
CC(C)c1ccc(-c2cc(C(=O)O)c3ccccc3n2)cc1,74*,-5,9,0
Cc1nnc(SC(C)C(=O)Nc2ccc3nc(SCC(=O)N4CCc5ccccc54)sc3c2)s1 (centres undefined),35*,-1,-4,0
Cc1cccc(CC(=O)Nc2nnc3n2CCCS3)c1,4,1,7,0
CN(C)CCN(Cc1ccccc1)Cc1ccccc1O,-1,0,-349,0
COc1cccc(N2CCN(C(=O)c3[nH]c(C)c(C(C)=O)c3C)CC2)c1,40*,2,2,0
COc1ccc(C(=O)Nn2c(SCC(=O)Nc3ccc(C)c(Cl)c3)nc3ccccc3c2=O)cc1,75*,1,7,0
CC(=O)N1N=C(c2c(-c3ccccc3)c3cc(Br)ccc3[nH]c2=O)CC1c1ccco1 (centres undefined),3,-1,16,1
Cc1oc(-c2ccc(Cl)cc2)nc1CSCC(=O)N1CCC2(CC1)OCCO2,38*,0,-9,0
COc1cccc(C(=O)Nc2ccc(-c3ccccc3)cc2)c1,-16,-2,-2,0
Cc1ccc(C(=O)/C=C/Nc2ccc(O)cc2C)cc1,40*,-1,11,0
COC(=O)C1=CN(CCc2ccccc2)C=C(C(=O)OC)C1c1ccc2c(c1)OCO2,-3,0,2,3.2*
CC1=CC2=NC(=O)/C(=C\c3cc(C)n(-c4cccc(F)c4)c3C)C(=N)N2O1,7,0,-2,0
O=C(O)/C(=C/c1ccco1)NC(=O)c1ccccc1,7,0,17,-1
O=C(NNC(=S)NC(=O)C(c1ccccc1)c1ccccc1)c1ccccc1O,86*,0,23,-2
COC(=O)c1ccc(N/C=C2/CCc3ccccc3C2=O)cc1,68*,-6,23,0
c1cc(-c2ccc3cnc(Nc4ccc(-n5cnc(N6CCOCC6)n5)cc4)nc3c2)c[nH]1,53*,4,6,-1
CCOC(=O)N1CCN(Cc2cc(Cl)c3cccnc3c2O)CC1,76*,0,50,-1
CN(C)CCNc1nc(-c2ccc(C(C)(C)C)cc2)nc2ccccc12,37*,-1,9,0
COc1ccccc1-c1cc(C(=O)Nc2cc(C)nn2-c2ccccc2)no1,34*,-1,4,0
COc1ccc(Cl)cc1NC1=C(Cl)C(=O)N(Cc2ccccc2)C1=O,72*,-1,64*,0
SMILES,TEAD-YAP inh,GPR151 activ,MITF primary,FBW7 activator
CC(=O)Oc1ccccc1C(=O)Nc1cccc(C(F)(F)F)c1,65*,-1,20,0
FC(F)(F)c1c2c(nc3cc(-c4ccc(Cl)cc4)nn13)CCCC2,-7,0,-7,1
Cc1ccc(Nc2nc(N)c3ccccc3n2)cc1,90*,-5,-3,0
CCCC1=NN2C(=N)/C(=C/c3ccc(-c4ccccc4[N+](=O)[O-])o3)C(=O)N=C2S1,-7,-1,-5,0
CC(C)(C)C(C)(O)C#Cc1ccccc1 (centres undefined),83*,-8,0,0
CCCCCCCc1c2c(C)c(C(=O)OCC)nc-2cc2n1CC(C)=C2C,42*,2,11,0
O=C1C(Cl)=C(Nc2cccc(C(F)(F)F)c2)C(=O)N1Cc1ccccc1,75*,0,-9,0
c1ccc(Nc2nc(NCc3nc4ccccc4[nH]3)c3ncn(-c4ccsc4)c3n2)nc1,78*,1,11,0
O=C(COc1ccccc1)Nc1ccc(S(=O)(=O)Nc2cccc3ccccc23)cc1,5,0,-1,0
COc1cc(CN2CCCC2)cc(OC)c1OC,2,-1,-1,0
C/C(=C\c1ccccc1)c1nc2c(=O)n(C)c(=O)nc-2n(C)n1,34*,-4,-8,0
COc1ccc(NC(=O)c2ccccn2)cc1,51*,-6,-7,0
O=C1NN(c2ccc(Cl)cc2)C(=O)/C1=C\c1ccc(Cl)cc1,10,1,16,0
O=C(c1ccc2c(=O)n(-c3ccccc3F)c(=S)[nH]c2c1)N1CCCCC1,33*,-1,-4,0
COc1ccc(NS(=O)(=O)c2ccc(NC3CCCC3)c([N+](=O)[O-])c2)cc1,2,2,-3,0
O=C(CCN1C(=O)C2C3C=CC(C3)C2C1=O)N1CCN(c2ccccc2Cl)CC1 (centres undefined),-15,1,0,0
COc1cc(NC(=O)COc2cccc3ccccc23)ccc1NC(=O)C(C)C,4,0,-5,0
N#Cc1ccc(C(=O)C(=O)c2ccccc2)cc1C#N,-7,-1,0,1
CC(C)COc1ccc(C(=O)Nc2sc3c(c2C(=O)O)CC(C)(C)OC3)cc1,20,1,5,0
Cn1c(CNc2ccc(O)cc2)nc2ccccc21,-16,-1,12,0
O=S(=O)(/N=C(\Nc1nccs1)c1ccccc1)c1cccs1,-7,-3,25,0
CCOC(=O)C1=C(C)N=c2s/c(=C\c3ccc4c(c3)OCO4)c(=O)n2C1c1c(OC)ccc2ccccc12 (centres undefined),1,-1,-4,0
CCOC(=O)C1=C(C)NC2=C(C(=O)C(C(=O)OC)C(C)C2)C1c1ccc(OC)cc1 (centres undefined),-17,0,18,2.3*
CCN(CC)c1ccc(NC(=O)c2ccccc2NC(=O)c2ccccc2)cc1,-9,2,0,0
O=C(NCc1ccccc1)c1c(Cl)nc(Cl)c(Cl)c1Cl,47*,0,-2,0
SMILES,TEAD-YAP inh,GPR151 activ,MITF primary,FBW7 activator
Cc1onc(-c2ccccc2)c1C(=O)Nc1ncc([N+](=O)[O-])s1,38*,1,-2,0
COCc1cc(CN2CCN(C)CC2)c(O)c2ncccc12,8,0,101*,-1
Cc1cc(C)c(C(=O)N2CCOCC2)c(Cl)n1,5,-1,14,0
CCn1c(=NC(=O)CN2C(=O)CCC2=O)sc2cc(F)cc(F)c21,4,-1,1,0
Cc1cc(C(=O)COC(=O)c2cccc(NS(C)(=O)=O)c2)c(C)n1-c1ccccc1,25,-1,8,0
O=S(=O)(/C=C/c1ccccc1)N1CCN(C/C=C/c2ccccc2)CC1,1,0,11,0
O=C(N1CCOCC1)N1CCCC(c2ncncc2-c2ccncc2)C1 (centres undefined),11,0,16,2.2*
COc1cc2nc(NCCCN3CCCCC3)n3nc(-c4cccnc4)nc3c2cc1OC,37*,2,16,0
